# Reference: PubChem BioAssay (EPA / NIEHS)
# Calls of active or inactive are those of the source. How the source made its calls: active means hit-call score of the fitted dose curve at least 0.9, where 1 is the maximum; inactive means score below 0.9.
# Key:
# Settings in all cases: mRNA level, 48 h; actives raise or lower the signal
# [1] = read-out: Tumor necrosis factor receptor superfamily member 6 (Homo sapiens) (UniProt P25445); experiment: LTEA_HepaRG_FAS: Life Technologies and Expression Analysis (LTEA) Assay for Fas cell surface death receptor (FAS) using HepaRG (AID 2283447)
# Outline: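 Differentiated HepaRG cells in serum-free induction medium were exposed 48 h to 8 half-log concentrations up to 100 uM in 0.5% DMSO, in duplicate. FAS mRNA was measured by qRT-PCR normalised to ACTB, GAPDH and POLR2A; bidirectional fit versus DMSO.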
# [2] = read-out: Fatty acid synthase (Homo sapiens) (UniProt P49327); experiment: LTEA_HepaRG_FASN: Life Technologies and Expression Analysis (LTEA) Assay for Fatty Acid Synthase (FASN) using HepaRG (AID 2283448);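 on AC50: differentiated human HepaRG liver cells in serum-free induction medium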
# Outline: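 Transcript-level assay: HepaRG liver cells are treated for 48 h across an eight-point range topping at 100 uM, and FASN mRNA, normalized to three housekeeping genes, is compared with DMSO controls in both directions.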
# [3] = read-out: Cyclin D2 (CCND2), CCND2 (gene 894); experiment: LTEA_HepaRG_CCND2: Life Technologies and Expression Analysis (LTEA) Assay for Cyclin D2 (CCND2) using HepaRG (AID 2283449);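 further: CCND2 transcript measured by TaqMan qRT-PCR and normalised to three housekeeping genes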
# Outline: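 Chemicals in 0.5% DMSO, eight half-log concentrations from 100 uM top, were applied in duplicate for 48 h to human HepaRG cells in serum-free induction medium. CCND2 mRNA by TaqMan qRT-PCR, normalised to ACTB/GAPDH/POLR2A; bidirectional fit versus DMSO.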
# [4] = read-out: Cyclin Dependent Kinase Inhibitor 1A (CDKN1A), CDKN1A (gene 1026); experiment: LTEA_HepaRG_CDKN1A: Life Technologies and Expression Analysis (LTEA) Assay for Cyclin Dependent Kinase Inhibitor 1A (CDKN1A) using HepaRG (AID 2283450)
# Outline: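 Cryopreserved HepaRG cells were plated and cultured 48 h, then switched to serum-free induction medium. Chemicals (eight half-log concentrations, top 100 uM, 0.5% DMSO) were applied for 48 h. Lysates underwent qRT-PCR for CDKN1A with housekeeping normalization.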
# [5] = read-out: Cyclin D1 (CCND1), CCND1 (gene 595); experiment: LTEA_HepaRG_CCND1: Life Technologies and Expression Analysis (LTEA) Assay for Cyclin D1 (CCND1) using HepaRG (AID 2283451);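 on AC50: differentiated human HepaRG liver cells in serum-free induction medium; TaqMan qRT-PCR transcript level normalised to ACTB GAPDH and POLR2A housekeeping genes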
# Outline: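 Human liver HepaRG line; 48 h dosing, 8 conc. ≤100 uM, 0.5% DMSO; TaqMan qRT-PCR mRNA, 3 housekeeping genes; bidirectional curve fit vs DMSO.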
# [6] = read-out: catalase (CAT), CAT (gene 847); experiment: LTEA_HepaRG_CAT: Life Technologies and Expression Analysis (LTEA) Assay for catalase (CAT) using HepaRG (AID 2283452);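 on AC50: TaqMan qRT-PCR signal normalized to ACTB GAPDH and POLR2A housekeeping genes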
# Outline: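 HepaRG cells in serum-free induction medium, 0.5% DMSO vehicle, exposed 48 h in duplicate over 8 half-log concentrations from 100 uM. CAT mRNA measured by qRT-PCR, normalized to ACTB, GAPDH, POLR2A; bidirectional fit versus DMSO.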
# [7] = read-out: flavin-containing dimethylaniline monooxygenases 3 (FMO3), FMO3 (gene 2328); experiment: LTEA_HepaRG_FMO3: Life Technologies and Expression Analysis (LTEA) Assay for flavin-containing dimethylaniline monooxygenases 3 (FMO3) using HepaRG (AID 2283453);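 on AC50: differentiated human HepaRG liver cells in serum-free induction medium; FMO3 transcript by TaqMan qRT-PCR normalized to ACTB GAPDH and POLR2A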
# Outline: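 HepaRG, 48 h exposure, 8-pt half-log series from 100 uM, 0.5% DMSO vehicle, duplicates; FMO3 transcript by Fluidigm TaqMan qRT-PCR, housekeeping-normalized; gain/loss fit vs DMSO.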
# [8] = read-out: Cytochrome P450 (CYP1A1), CYP1A1 (gene 1543); experiment: LTEA_HepaRG_CYP1A1: Life Technologies and Expression Analysis (LTEA) Assay for Cytochrome P450 (CYP1A1) using HepaRG (AID 2283454)
# Outline: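 Induction of CYP1A1 mRNA in a human hepatic cell line was measured 48 h after dosing, with 1 mM phenobarbital as induction positive control and 0.5% DMSO vehicle as baseline for bidirectional curve fitting.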
# [9] = read-out: CFLAR gene, CFLAR (gene 8837); experiment: LTEA_HepaRG_CFLAR: Life Technologies and Expression Analysis (LTEA) Assay for CFLAR gene using HepaRG (AID 2283455)
# Outline: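 Differentiated HepaRG cells in serum-free induction medium were exposed 48 h in duplicate to eight half-log concentrations up to 100 uM in 0.5% DMSO; mRNA measured by TaqMan qRT-PCR, normalized to ACTB, GAPDH, POLR2A; bidirectional fitting versus DMSO.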
# Fatty acid synthase (Homo sapiens), sequence (P49327 whole entry, looked up): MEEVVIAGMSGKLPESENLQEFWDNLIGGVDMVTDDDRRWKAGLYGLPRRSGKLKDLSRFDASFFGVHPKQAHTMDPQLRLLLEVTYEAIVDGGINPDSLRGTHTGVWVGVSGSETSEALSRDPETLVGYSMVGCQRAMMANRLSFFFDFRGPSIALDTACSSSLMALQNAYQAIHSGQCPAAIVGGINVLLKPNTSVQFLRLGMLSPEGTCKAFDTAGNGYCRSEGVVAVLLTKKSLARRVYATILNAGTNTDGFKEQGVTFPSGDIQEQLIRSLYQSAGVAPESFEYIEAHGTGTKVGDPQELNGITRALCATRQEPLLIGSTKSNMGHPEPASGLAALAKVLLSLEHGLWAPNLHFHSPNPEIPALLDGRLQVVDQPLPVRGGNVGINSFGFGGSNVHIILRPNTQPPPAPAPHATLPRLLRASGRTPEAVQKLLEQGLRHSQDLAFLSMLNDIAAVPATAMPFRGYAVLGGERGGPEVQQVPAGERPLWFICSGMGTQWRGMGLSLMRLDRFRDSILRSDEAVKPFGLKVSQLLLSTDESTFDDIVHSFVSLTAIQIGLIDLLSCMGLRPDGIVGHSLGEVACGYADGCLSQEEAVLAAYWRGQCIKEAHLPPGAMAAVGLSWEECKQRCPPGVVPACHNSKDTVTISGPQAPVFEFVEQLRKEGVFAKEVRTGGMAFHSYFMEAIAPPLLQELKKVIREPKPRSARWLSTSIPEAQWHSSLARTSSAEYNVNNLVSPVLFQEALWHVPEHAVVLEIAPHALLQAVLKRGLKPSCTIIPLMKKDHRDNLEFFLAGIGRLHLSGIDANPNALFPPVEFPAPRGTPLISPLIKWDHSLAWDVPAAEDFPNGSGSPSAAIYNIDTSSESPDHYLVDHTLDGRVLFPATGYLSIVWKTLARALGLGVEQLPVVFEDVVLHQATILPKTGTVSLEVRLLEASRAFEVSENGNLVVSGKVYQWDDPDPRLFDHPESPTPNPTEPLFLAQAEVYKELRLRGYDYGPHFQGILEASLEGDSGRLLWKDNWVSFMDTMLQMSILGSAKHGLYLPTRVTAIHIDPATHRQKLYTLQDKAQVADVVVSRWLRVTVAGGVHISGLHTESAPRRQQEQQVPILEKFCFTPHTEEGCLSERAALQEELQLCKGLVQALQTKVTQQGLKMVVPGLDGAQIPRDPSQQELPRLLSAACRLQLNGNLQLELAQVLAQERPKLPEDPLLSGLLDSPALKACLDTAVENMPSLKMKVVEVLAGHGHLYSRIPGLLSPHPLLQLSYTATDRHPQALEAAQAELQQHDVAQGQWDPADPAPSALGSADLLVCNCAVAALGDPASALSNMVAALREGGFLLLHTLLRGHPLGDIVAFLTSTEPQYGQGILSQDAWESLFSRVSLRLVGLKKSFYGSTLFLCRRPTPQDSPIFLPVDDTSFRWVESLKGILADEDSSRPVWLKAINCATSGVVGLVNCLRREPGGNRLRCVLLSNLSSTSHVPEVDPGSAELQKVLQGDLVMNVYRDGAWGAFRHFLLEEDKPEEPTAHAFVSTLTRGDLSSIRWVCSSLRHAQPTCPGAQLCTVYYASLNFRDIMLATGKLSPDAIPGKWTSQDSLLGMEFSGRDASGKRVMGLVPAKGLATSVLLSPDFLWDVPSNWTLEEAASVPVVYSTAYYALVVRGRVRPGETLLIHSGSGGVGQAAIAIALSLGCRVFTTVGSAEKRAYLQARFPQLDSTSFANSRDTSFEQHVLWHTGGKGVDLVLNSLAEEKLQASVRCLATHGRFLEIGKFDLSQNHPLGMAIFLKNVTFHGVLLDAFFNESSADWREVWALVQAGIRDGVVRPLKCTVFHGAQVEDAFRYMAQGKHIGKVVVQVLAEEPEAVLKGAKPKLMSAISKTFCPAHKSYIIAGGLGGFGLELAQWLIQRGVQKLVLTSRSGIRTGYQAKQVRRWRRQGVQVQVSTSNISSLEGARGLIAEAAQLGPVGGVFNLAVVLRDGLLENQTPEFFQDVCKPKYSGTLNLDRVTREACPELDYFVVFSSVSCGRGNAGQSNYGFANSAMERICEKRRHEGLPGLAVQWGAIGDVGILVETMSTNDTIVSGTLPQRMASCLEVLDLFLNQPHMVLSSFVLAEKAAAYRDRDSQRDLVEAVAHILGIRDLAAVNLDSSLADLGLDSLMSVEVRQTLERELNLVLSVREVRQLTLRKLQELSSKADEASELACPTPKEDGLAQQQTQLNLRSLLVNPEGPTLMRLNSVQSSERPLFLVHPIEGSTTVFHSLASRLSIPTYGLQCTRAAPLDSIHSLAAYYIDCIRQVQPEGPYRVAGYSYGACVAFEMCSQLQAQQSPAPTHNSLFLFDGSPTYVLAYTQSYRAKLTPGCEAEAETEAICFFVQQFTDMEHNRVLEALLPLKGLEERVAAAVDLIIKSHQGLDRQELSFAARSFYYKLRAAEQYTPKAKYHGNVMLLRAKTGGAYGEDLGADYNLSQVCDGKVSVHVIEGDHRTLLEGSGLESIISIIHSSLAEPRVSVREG
smiles,measurement,setting,value
O=S(=O)(O)C(F)(F)C(F)(F)C(F)(F)C(F)(F)C(F)(F)C(F)(F)F,outcome,[1],inactive
same,outcome,[2],inactive
same,outcome,[3],inactive
same,outcome,[4],inactive
same,outcome,[5],inactive
same,AC50,[6],7.16 µM (active)
same,outcome,[7],inactive
same,AC50,[8],50 µM (active)
same,outcome,[9],inactive
CCCCCCCCCc1ccc(O)cc1,outcome,[1],inactive
same,outcome,[2],inactive
same,outcome,[3],inactive
same,outcome,[4],inactive
same,outcome,[5],inactive
same,outcome,[6],inactive
same,outcome,[7],inactive
same,AC50,[8],50 µM (active)
same,outcome,[9],inactive
O=C(N[C@H]1CN2CCC1CC2)c1cc2ccoc2cn1,outcome,[1],inactive
same,outcome,[2],inactive
same,outcome,[3],inactive
same,outcome,[4],inactive
same,outcome,[5],inactive
same,outcome,[6],inactive
same,outcome,[7],inactive
same,AC50,[8],50 µM (active)
same,outcome,[9],inactive
O=C(O)C(F)(F)C(F)(F)C(F)(F)C(F)(F)C(F)(F)C(F)(F)C(F)(F)C(F)(F)C(F)(F)F,AC50,[1],89.3 µM (active)
same,AC50,[2],31.1 µM (active)
same,outcome,[3],inactive
same,AC50,[4],16.8 µM (active)
same,AC50,[5],12.6 µM (active)
same,AC50,[6],65.3 µM (active)
same,AC50,[7],35.3 µM (active)
same,outcome,[8],inactive
same,AC50,[9],89.5 µM (active)
CCCN(CCC)N=O,outcome,[1],inactive
same,outcome,[2],inactive
same,outcome,[3],inactive
same,outcome,[4],inactive
same,outcome,[5],inactive
same,outcome,[6],inactive
same,outcome,[7],inactive
same,AC50,[8],50 µM (active)
same,outcome,[9],inactive
CC(C)C(=O)OCC(C)(C)C(OC(=O)C(C)C)C(C)C (stereo not drawn),outcome,[1],inactive
same,outcome,[2],inactive
same,outcome,[4],inactive
same,outcome,[5],inactive
same,outcome,[6],inactive
same,outcome,[7],inactive
same,outcome,[8],inactive
same,outcome,[9],inactive
Cc1ccccc1[N+](=O)[O-],outcome,[1],inactive
same,outcome,[2],inactive
same,outcome,[4],inactive
same,outcome,[5],inactive
same,outcome,[6],inactive
same,outcome,[7],inactive
same,outcome,[8],inactive
same,outcome,[9],inactive
C=CC(=O)NCNC(=O)C=C,outcome,[1],inactive
same,outcome,[2],inactive
same,outcome,[4],inactive
same,outcome,[5],inactive
same,outcome,[6],inactive
same,outcome,[7],inactive
same,AC50,[8],25 µM (active)
same,outcome,[9],inactive
ClC(Cl)=C(c1ccc(Cl)cc1)c1ccc(Cl)cc1,outcome,[1],inactive
same,AC50,[2],50 µM (active)
same,outcome,[3],inactive
same,outcome,[4],inactive
same,outcome,[5],inactive
same,outcome,[6],inactive
same,outcome,[7],inactive
same,AC50,[8],36.8 µM (active)
same,outcome,[9],inactive
CC(C)(O)C(=O)Nc1ccc([N+](=O)[O-])c(C(F)(F)F)c1,AC50,[1],0.0219 µM (active)
same,outcome,[2],inactive
same,AC50,[3],39.8 nM (active)
same,outcome,[4],inactive
same,outcome,[5],inactive
same,outcome,[6],inactive
same,outcome,[7],inactive
same,AC50,[8],0.0423 µM (active)
same,outcome,[9],inactive
Clc1ccc(Cl)cc1,outcome,[1],inactive
same,outcome,[2],inactive
same,outcome,[3],inactive
same,outcome,[4],inactive
same,outcome,[5],inactive
same,outcome,[6],inactive
same,outcome,[7],inactive
same,outcome,[8],inactive
same,outcome,[9],inactive
C=CC(N)=O,outcome,[1],inactive
same,outcome,[2],inactive
same,outcome,[3],inactive
same,outcome,[4],inactive
same,outcome,[5],inactive
same,outcome,[6],inactive
same,outcome,[7],inactive
same,outcome,[8],inactive
same,outcome,[9],inactive
ClC1=C(Cl)[C@]2(Cl)[C@@H]3[C@@H](Cl)[C@H]4O[C@H]4[C@@H]3C1(Cl)C2(Cl)Cl,outcome,[1],inactive
same,outcome,[2],inactive
same,outcome,[4],inactive
same,outcome,[5],inactive
same,outcome,[6],inactive
same,outcome,[7],inactive
same,AC50,[8],50 µM (active)
same,outcome,[9],inactive
CCC(C)c1cc([N+](=O)[O-])cc([N+](=O)[O-])c1O (stereo not drawn),AC50,[1],2.25 µM (active)
same,AC50,[2],1.16 µM (active)
same,AC50,[4],7.37 µM (active)
same,AC50,[5],11.1 µM (active)
same,AC50,[6],1.38 µM (active)
same,AC50,[7],2.51 µM (active)
same,AC50,[8],85.7 µM (active)
same,AC50,[9],1.5 µM (active)
CCCCCCCCOC(=O)c1ccccc1C(=O)OCCCCCCCC,outcome,[1],inactive
same,outcome,[2],inactive
same,outcome,[3],inactive
same,outcome,[4],inactive
same,outcome,[5],inactive
same,outcome,[6],inactive
same,outcome,[7],inactive
same,outcome,[8],inactive
same,outcome,[9],inactive
Oc1c(Cl)c(Cl)c(Cl)c(Cl)c1Cl,AC50,[1],6.31 µM (active)
same,AC50,[2],1.87 µM (active)
same,outcome,[3],inactive
same,outcome,[4],inactive
same,outcome,[5],inactive
same,AC50,[6],2.73 µM (active)
same,AC50,[7],4.5 µM (active)
same,AC50,[8],7.23 µM (active)
same,AC50,[9],2.17 µM (active)
CCC(C)(c1ccc(O)cc1)c1ccc(O)cc1,outcome,[1],inactive
same,AC50,[2],70.5 µM (active)
same,outcome,[3],inactive
same,outcome,[4],inactive
same,outcome,[5],inactive
same,outcome,[6],inactive
same,outcome,[7],inactive
same,outcome,[8],inactive
same,AC50,[9],71.4 µM (active)
